Where “and” joins values, the source holds several entries; their conditions need not be identical. Identical values can stand only once. Records with an inconclusive call do not appear. Some compounds were tested as several samples or in several runs, with calls that do not always agree. Calls of active or inactive are those of the source. The calls were made as follows, unless noted: active = hit-call score of the fitted dose curve at least 0.9, where 1 is the maximum; inactive = score below 0.9.

Read-out in one assay: CD69, CD69 (gene 969)
Nature of the assay: BSK_LPS_CD69: BioMAP Diversity Plus: LPS Assay for CD69 Biomarker Activity (AID 2284303). The settings on record: primary human HUVEC with PBMC. An outline of the steps:
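Human umbilical vein endothelial cells co-cultured with PBMC under LPS stimulation, chemical exposure 24 h; cell-surface CD69 measured by ELISA and fitted in the positive direction versus DMSO.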

Assay [1] is described as follows: CCTE_Mundy_HCI_iCellGluta_NOG_NeuriteLength: CCTE's Neurite Outgrowth Assay in iCellGluta cells for Neurite Length, Mundy Lab (AID 2284318; active = hit-call score of the fitted dose curve at least 0.9, where 1 is the maximum). Summed up:
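Automated high-content imaging of betaIII-tubulin (Alexa Fluor-488) and Hoechst-stained cells gave neurite length, normalized to the DMSO baseline.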

The test system of the next assay is TTR (gene 7276). Nature of the assay: CCTE_GLTED_hTTR_0.5uM: CCTE's human Transthyretin (hTTR) Inhibition Assay, with 0.5uM TTR, Great Lakes Toxicology and Ecology Division (GLTED) Lab (AID 2284320). An outline of the steps: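 Cell-free displacement assay in which human TTR at 0.5 uM was incubated with test chemical for 2 h. Displacement of the ANSA probe was read by fluorescence at 380 nm excitation/475 nm emission. Loss of signal was fitted in the positive direction versus DMSO.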

The nature of assay [2]: CCTE_Deisenroth_5AR_NBTE_donor: CCTE's 5alpha-reductase NanoBRET Target Engagement Assay […], Deisenroth Lab (AID 2284319). The following applies: actives raise or lower the signal. Summed up: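 In this secondary endpoint, donor luminescence from SRD5A2-NanoLuc in transfected HEK293T flags artifacts. Test chemical (10 nM - 29.9 uM) is present five hours, tracer the last two; mock-tracer wells run plate-matched; data fitted bidirectionally against DMSO.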
(In general: In BRET a luciferase serves as donor, and the signal depends on an acceptor being close.)

A further assay concerns IYD (gene 389434). Nature of the assay: CCTE_GLTED_hIYD: CCTE's human Iodotyrosine Deiodinase (xIYD) Inhibition Assay, Great Lakes Toxicology and Ecology Division (GLTED) Lab (AID 2284317; active = hit-call score of the fitted dose curve at least 0.9, where 1 is the maximum;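 also: cell-free human IYD enzyme made in baculovirus insect cells; iodide freed from monoiodotyrosine measured by cerium arsenite color change at 420 nm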). An outline of the steps: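 First, recombinant human IYD (baculovirus-insect cells), MIT and chemical incubated 3 h. Next, iodide isolated on Dowex. Finally, Sandell-Kolthoff rate read at 420 nm, with platewise normalization to MNT and solvent controls.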

Assay [3] can be described thus: IUF_NPC2a_radial_glia_migration_120hr: Leibniz Research Institute for Environmental Medicine (IUF) 120-hour Neural Progenitor Cell Migration Assay for Radial Glia Migration (NPC2a) (AID 2284298). An outline of the steps:
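Human fetal-cortex neural progenitor spheres (0.3 mm) plated on poly-D-lysine/laminin in N2 differentiation medium, exposed 120 h at 37C with half-medium renewal at day 3. Radial glia migration distance (um) measured from Hoechst-stained nuclei images; DMSO baseline.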

Assay [4] can be described thus: IUF_NPC2a_radial_glia_migration_72hr: Leibniz Research Institute for Environmental Medicine (IUF) 72-hour Neural Progenitor Cell Migration Assay for Radial Glia Migration (NPC2a) (AID 2284299). Summed up:
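Migration out of plated human neural progenitor spheres is scored at 72 h as the distance in um from the sphere core edge to the edge of the migration area. Values are the mean of four manual measurements per well, normalised to DMSO.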

The nature of assay [5]: IUF_NPC2b_neuronal_migration_120hr: Leibniz Research Institute for Environmental Medicine (IUF) 120-hour Neural Progenitor Cell Migration Assay for Neuron Migration (NPC2b) (AID 2284300). An outline of the steps:
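0.3 mm hNPC spheres on poly-D-lysine/laminin in N2 differentiation medium exposed 120 h, half-medium refresh day 3; 7 concentrations, DMSO max 0.1%. Neuron (TUBB3) distance from sphere core by ICC imaging, normalised to radial glia migration.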

Assay [6] in a line: IUF_NPC3_neuronal_differentiation_120hr: Leibniz Research Institute for Environmental Medicine (IUF) 120-hour Neuronal Differentiation Assay (NPC3) (AID 2284301). An outline of the steps: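 Single 0.3 mm neurospheres from human fetal cortex were plated in differentiation medium containing test compound. Medium was half-replaced on day 3. After 120 h cells were fixed, immunostained and imaged, and neuronal fraction was scored against DMSO control.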

Assay [7] is described as follows: IUF_NPC4_neurite_length_120hr: Leibniz Research Institute for Environmental Medicine (IUF) 120-hour Neuronal Morphology Assay for Neurite Length (NPC4) (AID 2284302). An outline of the steps: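 Read-out is mean neurite length in µm of TUBB3-positive neurons, skeletonized from high-content fluorescence images after 120 h. Single 0.3 mm primary human neural progenitor spheres differentiated on poly-D-lysine/laminin under continuous compound exposure; DMSO was baseline.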

A short description of assay [8]: IUF_NPC5_oligodendrocyte_differentiation_120hr: Leibniz Research Institute for Environmental Medicine (IUF) 120-hour Oligodendrocyte Differentiation Assay (NPC5) (AID 2284304; active = hit-call score of the fitted dose curve at least 0.9, where 1 is the maximum;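 also: primary human fetal neural progenitor spheres plated to migrate and differentiate; share of O4-positive cells among Hoechst nuclei found by CNN image analysis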). An outline of the steps: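 Human fetal neural progenitor spheres (0.3 mm) plated on poly-D-lysine/laminin in N2 differentiation medium and exposed for 120 h at 7 concentrations, with half-medium renewal at day 3. O4-positive cells identified by CNN, expressed as percent of Hoechst nuclei.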

Assay [9] in a line: IUF_NPC4_neurite_area_120hr: Leibniz Research Institute for Environmental Medicine (IUF) 120-hour Neuronal Morphology Assay for Neurite Area (NPC4) (AID 2284305; active = hit-call score of the fitted dose curve at least 0.9, where 1 is the maximum). Summed up: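 Neurite area is read out as the mean pixel area, excluding nuclei, of skeletonized TUBB3-positive neurons imaged after 120 h. Primary human neural progenitor spheres differentiated on poly-D-lysine/laminin with compound present from day 0. Activity was referenced to DMSO controls.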

Assay [10] can be described thus: IUF_NPC2-5_cytotoxicity_72hr: Cytotoxicity Assessment at 72 hours in the Leibniz Research Institute for Environmental Medicine (IUF) Neural Progenitor Cell Migration and Differentiation Assay for Cytotoxicity (NPC2-5) (AID 2284306; active = hit-call score of the fitted dose curve at least 0.9, where 1 is the maximum;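 also: LDH release into supernatant measured by resorufin fluorescence marking membrane damage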). An outline of the steps: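 Membrane integrity loss was scored from fluorescence (RFU) of resorufin generated by LDH in culture supernatant, 72 h after dosing. Differentiating human progenitor spheres received seven serial compound concentrations alongside a solvent control.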

A short description of assay [11]: IUF_NPC2-5_cytotoxicity_120hr: Cytotoxicity Assessment at 120 hours in the Leibniz Research Institute for Environmental Medicine (IUF) Neural Progenitor Cell Migration and Differentiation Assay (NPC2-5) (AID 2284307; active = hit-call score of the fitted dose curve at least 0.9, where 1 is the maximum;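 also: LDH released into supernatant as membrane damage marker via resorufin fluorescence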). Summed up: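 Human fetal (GW 16-19) neural progenitor spheres (0.3 mm) plated on poly-D-lysine/laminin in N2 differentiation medium, exposed 120 h with half-medium renewal at day 3; 7 concentrations plus solvent control, DMSO ≤0.1%. LDH release in supernatant read by resorufin fluorescence.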

Assay [12] can be described thus: IUF_NPC2-5_cell_number_120hr: Cell Number Assessment at 120 hours in the Leibniz Research Institute for Environmental Medicine (IUF) Neural Progenitor Cell Migration and Differentiation Assay (NPC2-5) (AID 2284308).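 Also: count of Hoechst-stained nuclei in migration zone around plated human neural progenitor spheres.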 Summed up:
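Human fetal neural progenitor spheres (0.3 mm) plated on poly-D-lysine/laminin in N2 differentiation medium, exposed five days across 7 concentrations with half-medium refresh at day 3. Hoechst-positive nuclei counted in migration area at 120 h, relative to DMSO.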

Assay [13] is described as follows: VALA_TUBHUV_Agonist_CellCount: Viability Assessment in the VALA Sciences human Umbilical Vein Endothelial Tubule Formation (TUBHUV) Agonism Assay (AID 2284309; active = hit-call score of the fitted dose curve at least 0.9, where 1 is the maximum). An outline of the steps:
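HUVEC co-cultured 1:3 with HDF for 3 days in 10 ng/ml VEGF, then compounds added in VEGF medium for a further 3 days (72 h). Nuclear-stain/CD31 imaging cell count. Positive-direction fit versus 0.1% DMSO vehicle.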

A short description of assay [14]: VALA_TUBIPS_Agonist_TubuleLength: VALA Sciences human iPS-derived Endothelial Tubule Formation (TUBIPS) Agonism Assay (AID 2284311; active = hit-call score of the fitted dose curve at least 0.9, where 1 is the maximum). An outline of the steps: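 Human iPS-derived endothelial cells were exposed to compound for 72 h. Tubule formation was imaged by high-content fluorescence and scored as gain of signal relative to DMSO vehicle (agonist mode).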
A short description of assay [15]: IUF_NPC2-5_viability_120hr: Viability Assessment at 120 hours in the Leibniz Research Institute for Environmental Medicine (IUF) Neural Progenitor Cell Migration and Differentiation Assay (NPC2-5) (AID 2284312). Summed up: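 Alamar blue resorufin fluorescence read after 5 days of differentiation, with compound present from day 0 and replenished at day 3. Primary hNPC spheres on laminin-coated plates, 37C; seven concentrations plus solvent control, fitted against DMSO.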

Assay [16] can be described thus: VALA_TUBIPS_Antagonist_TubuleLength: VALA Sciences human iPS-derived Endothelial Tubule Formation (TUBIPS) Antagonist Assay (AID 2284313; active = hit-call score of the fitted dose curve at least 0.9, where 1 is the maximum). An outline of the steps: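 Cells grown 3 days with 10 ng/ml VEGF, then exposed to compounds in VEGF medium for another 3 days. After fixation, nuclear stain and CD31 immunofluorescence imaging gave mean total tubule length against 0.1% DMSO; suramin (100 uM) inhibition control.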

The nature of assay [17]: VALA_MIGHUV2_WoundArea: VALA Sciences human Umbilical Vein Endothelial Cell Migration (MIGHUV) Assay, Area of Scratch Wound after Recovery (AID 2284316; active = hit-call score of the fitted dose curve at least 0.9, where 1 is the maximum). Summed up:
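HUVEC seeded at 9000 cells/well, scratched after 24 h; test chemical added within 30 min, 6-point concentration response in triplicate (0.1% DMSO vehicle). After 24 h wound recovery, cells fixed and Hoechst-stained nuclei in wound area imaged; Cytochalasin D reference control.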

`O=C(CC(=O)C(F)(F)C(F)(F)C(F)(F)F)c1cccs1`: the outcome with CD69, CD69 (gene 969) was “inactive”; in assay [1] it was “inactive”. Besides, the AC50 – broadly, the concentration giving half of the maximal activity seen – in the assay on TTR (gene 7276) is 0.193 µM (active).
`CCCCc1oc2ccccc2c1C(=O)c1cc(I)c(OCCN(CC)CC)c(I)c1`: in [2], the result was inactive.
For `O=C(Nc1ccc(Cl)c(Cl)c1)c1cc(Cl)cc(Cl)c1O`, the AC50 in the assay with IYD (gene 389434) was 77.4 µM (active).
As for `O=C(CCCN1CCC(O)(c2ccc(Cl)cc2)CC1)c1ccc(F)cc1`, the AC50 in [3] was 15.9 µM (active); in assay [8] it was 3.35 µM (active); in assay [11] it was 1.98 µM (active). Moreover, the result in [4], in assay [5], in [6], in [7], in [9] and in assay [10] was inactive. Moreover, the outcome in [12], in assay [13], in assay [14], in assay [15], in [16] and in [17] was inactive.
For the compound `CN(Cc1cnc2nc(N)nc(N)c2n1)c1ccc(C(=O)N[C@@H](CCC(=O)O)C(=O)O)cc1`, in the assay with CD69, CD69 (gene 969), the result was inactive.
With `NC(=NCCCCCCN=C(N)/N=C(\N)Nc1ccc(Cl)cc1)/N=C(\N)Nc1ccc(Cl)cc1`, the AC50 with IYD (gene 389434) was 54.7 µM (active).
As for `O=C(O)CCC(F)(F)C(F)(F)C(F)(F)C(F)(F)C(F)(F)C(F)(F)F`, the outcome with CD69, CD69 (gene 969) was inactive. The AC50 in the assay on TTR (gene 7276) was 3.66 µM (active).
In the case of `O=C1OC2(c3ccccc31)c1cc(I)c(O)c(I)c1Oc1c2cc(I)c(O)c1I`, in assay [2], the AC50 is 2.23 µM (active).
Turning to `CCc1ccccc1O`, the compound was called inactive in assay [2].
As for `CCCCCCCCCCCC`, the AC50 with CD69, CD69 (gene 969) was 30.1 µM (active); in the assay with IYD (gene 389434), 38.4 µM (active). Further, the outcome in the assay with CD69, CD69 (gene 969) is “inactive”; in assay [2] it was “inactive”.
On to `C=CC(=O)OCCC(F)(F)C(F)(F)C(F)(F)C(F)(F)C(F)(F)C(F)(F)C(F)(F)C(F)(F)F`, for which the outcome in the assay with CD69, CD69 (gene 969) was “inactive”; in assay [1], “inactive”.
As for `Oc1c(Cl)cc(Cl)cc1Sc1cc(Cl)cc(Cl)c1O`, the AC50 was 24.3 µM (active) and 27.4 µM (active) with CD69, CD69 (gene 969); 56.9 µM (active) and 88.2 µM (active) and 100 µM (active) in the assay with IYD (gene 389434).
`O=P(O)(O)CCC(F)(F)C(F)(F)C(F)(F)C(F)(F)C(F)(F)C(F)(F)F`: the outcome with CD69, CD69 (gene 969) is “inactive”; in [1], “inactive”. In addition, in the assay with TTR (gene 7276), the AC50 is 6.47 µM (active).
Turning to `Cc1cc(Cc2cc(C)cc(C(C)(C)C)c2O)c(O)c(C(C)(C)C)c1`, the concentration at half-maximal activity (AC50) in the assay on IYD (gene 389434) is 24.2 µM (active).
`CCCCCCCCCCCCOC(=O)c1cc(O)c(O)c(O)c1`: the half-maximal activity concentration (AC50) with IYD (gene 389434) is 22.9 µM (active).
Regarding `Oc1ccc(Cc2ccccc2O)cc1`, in the assay with CD69, CD69 (gene 969), the outcome was inactive.
As for `COc1cc([N+](=O)[O-])ccc1N`, the compound was classed as inactive in assay [2].
Turning to `O=S(=O)(O)C(F)(F)C(F)(F)C(F)(F)C(F)(F)C(F)(F)C(F)(F)C(F)(F)C(F)(F)C(F)(F)C(F)(F)F`, the AC50 with CD69, CD69 (gene 969) is 14.6 µM (active) and 3.91 µM (active).
Consider `CN(CCO)S(=O)(=O)C(F)(F)C(F)(F)C(F)(F)C(F)(F)C(F)(F)C(F)(F)C(F)(F)C(F)(F)F`, for which the result with CD69, CD69 (gene 969) was inactive.
On to `CCCCCCCCCCCCOS(=O)(=O)O`, for which the AC50 in assay [2] is 50 µM (active).
For `O=C(O)CCC(F)(F)C(F)(F)C(F)(F)C(F)(F)C(F)(F)F`, in the assay with CD69, CD69 (gene 969), the AC50 was 5.95 µM (active) and the outcome was inactive. For the same compound, the AC50 in the assay on TTR (gene 7276) is 3.12 µM (active).

The record behind these values is PubChem BioAssay (EPA / NIEHS).
